Data reported in PubChem BioAssay AID449764 (Southern Research Specialized Biocontainment Screening …, 2010).
About 1,700 (74%) of roughly 2,300 compounds were called active. No rule for the calls is given here. The set was probably picked from earlier hits. The list shows a part of the results. Entries with a potency or affinity are not part of this list.

Test: Mycobacterium tuberculosis H37Rv growth inhibition, no glycerol, confirmatory dose response (AID 449764);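 also: growth read after 7 days of incubation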
Conditions: series mostly up to 100 µM; inhibition: at the top concentration

Structure (SMILES) | inhibition
C=CCn1c(Cc2cccs2)nnc1SCC(=O)Nc1ccc(C(=O)OCC)cc1 | 0.82% (inactive)
CCCCCCCC(=O)N/N=C(/C)c1c(O)cc(C)oc1=O | -9.85% (inactive)
CN1CCN(CC/C=C2/c3ccccc3Sc3ccc(S(=O)(=O)N(C)C)cc32)CC1 | -1.39% (inactive)
O=c1oc2cc(O)ccc2c2ccccc12 | -2.92% (inactive)
CCCCCOc1ccc(N2C(=O)C3C4C=CC(C3C2=O)N(C)C4=O)cc1 (stereo unspecified) | -6.07% (inactive)
O=c1c2cc(-c3ccccc3)sc2ncn1/N=C/c1ccco1 | 26.1% (inactive)
O=C(NC1CCCCC1)C(c1ccc2ncccc2c1)N(Cc1ccco1)C(=O)c1ccc2c(c1)OCCO2 (stereo unspecified) | 4.79% (inactive)
CCCCc1ccc(NC=C2C(=O)OC3(CCCCC3)OC2=O)cc1 | 1.5% (inactive)
O=C(Nc1ccc(N2CCOCC2)c(Cl)c1)c1c(F)c(F)c(F)c(F)c1F | 16.1% (inactive)
Cc1cc(N2CCCCC2)n2ncc(-c3ccc(Cl)cc3)c2n1 | 4.56% (inactive)
CCSCc1nnc(SCC(=O)Nc2cccc(SC)c2)n1C | 0.62% (inactive)
Cc1ccc(C(=O)N/N=C/C=C/c2ccccc2)cc1 | -6.65% (inactive)
Cc1nn(Cc2ccccc2)c(C)c1C(=O)OCC(=O)c1cc(C)n(CC(F)(F)F)c1C | 2.72% (inactive)
CCCCCC(=O)Nc1cccc2ccccc12 | 24.4% (inactive)
Cc1cc(C)c2nc(N3CCCC(C(=O)N4CCN(c5ncccn5)CC4)C3)sc2c1 (stereo unspecified) | -1.73% (inactive)
Cc1c(NC(=O)c2ccc([N+](=O)[O-])o2)cccc1-c1nc2ncccc2o1 | -10.9% (inactive)
CCCCCOC(=O)Nc1nnc(CCCCC)s1 | -0.7% (inactive)
C/C(CC(=O)Nc1ccc(C)c(Cl)c1)=N\NC(=O)Cc1cnc(N)s1 | 21.7% (inactive)
Cc1ccc(N/N=C/C=C/c2ccco2)cc1 | 13.8% (inactive)
CCOC(=O)N1CCN=C1SCc1ccc(C(F)(F)F)cc1 | 3.73% (inactive)
O=C(CSc1nc2ccccc2[nH]1)N1c2ccccc2Sc2ccccc21 | 4.61% (inactive)
CCOC(=O)Oc1ccc2oc(C)c(C(=O)OCCOC)c2c1 | 7.24% (inactive)

Structure (SMILES) | inhibition
C=CC[N@@+]12CC[C@]34c5ccccc5N5/C=C6\C7N(/C=C(\C53)[C@@H](C[C@@H]41)/C(=C/CO)C2)c1ccccc1[C@@]71CC[N@@+]2(CC=C)C/C(=C\CO)[C@@H]6C[C@@H]12 (stereo partly specified) | 15.8% (inactive)
CCOC(=O)c1c(CN2CCN(Cc3ccccc3)CC2)n(C)c2cc(Br)c(OC)cc12 | 2.08% (inactive)
O=C1N[C@@H](Cc2ccccc2)C(=O)N2[C@H]3Nc4ccccc4[C@@]3([C@]34C[C@H]5C(=O)N[C@@H](Cc6ccccc6)C(=O)N5[C@H]3Nc3ccccc34)C[C@@H]12 | 27.3% (inactive)
CCC(=O)c1coc2ccc(O)cc12 | 3.23% (inactive)
CC(C)NCC(O)c1ccc(O)c(O)c1 (stereo unspecified) | -0.07% (inactive)
CCc1ccc(-n2nc3cc(C)c(N)cc3n2)cc1 | 9.43% (inactive)
CCOc1ccc(N2C(=O)CS/C2=C(\C(Cl)=C(Cl)Cl)[N+](=O)[O-])cc1 | -1.12% (inactive)
CC(=O)c1c(C)n([O-])c2cc(F)c(F)cc2[n+]1=O | -9.5% (inactive)
CCCCn1c(-c2ccc(C(C)(C)C)cc2)nc2cc3[nH]c(=O)c(C(C)C)nc3cc21 | 4.74% (inactive)
Cc1nn(-c2ccccc2)c(N2CCCC2)c1/C=N/Nc1ccc(S(N)(=O)=O)cc1[N+](=O)[O-] | 14.3% (inactive)
CC(=O)/C(=N\Nc1ccc(C)cc1)N1CCOCC1 | 1.57% (inactive)
Cc1ccc(C(=O)CCC(=O)OCC(=O)Nc2c(C)nn(-c3ccccc3)c2C)cc1 | -6.34% (inactive)
CCCCCn1c(CN2CCN(c3cccc(Cl)c3)CC2)nc2c1c(=O)[nH]c(=O)n2C | 11.1% (inactive)
Cc1ccc(Sc2ccc(/C=C3/C(=O)NN(c4ccccc4)C3=O)o2)cc1 | -5.58% (inactive)
CSc1cccc(N=C2C(=O)Nc3ccccc32)c1 | -2.79% (inactive)
COc1cccc(C(=O)/C=C2\Sc3ccccc3N2C)c1 | 8.66% (inactive)
Fc1ccc(-c2nnc(CSc3nnc(-c4cccs4)o3)o2)cc1 | 1.3% (inactive)
CC/C(=C\C(=O)c1cccnc1)Nc1ccc(C)c(C)c1 | 10.2% (inactive)
C=C(C)C1CC=C(C)/C(=N/NC(=O)CNc2ccc(OCC)cc2)C1 (stereo unspecified) | -7.09% (inactive)
Cc1[nH]nc2nc3c(c(OC(=O)c4ccccc4)c12)c(=O)n(C)c(=O)n3C | -48% (inactive)
O=C1CC(Nc2ccc3ccccc3c2)C(=O)N1Cc1ccccc1 (stereo unspecified) | -40.4% (inactive)
O=C(COC(=O)C1CCN(c2ccc(C(F)(F)F)cn2)CC1)Nc1ccc(F)cc1[N+](=O)[O-] | 3.56% (inactive)

Structure (SMILES) | inhibition
Cc1ccc(N=Nc2c(C)[nH]n(C(N)=S)c2=O)cc1 | 0.95% (inactive)
O=C(Nc1cccc(C(F)(F)F)c1)c1ccc2nc(-c3ccco3)c(-c3ccco3)nc2c1 | -1.75% (inactive)
Nc1cccc(-c2cc3ccccc3oc2=O)c1 | 0.03% (inactive)
CC(C)c1nnc(NC(=O)CCC(=O)N2CCN(c3ccc(Cl)cc3)CC2)s1 | 18% (inactive)
CCCC(=O)Nc1sc2c(c1C#N)CCCCC2 | -7.16% (inactive)
O=[N+]([O-])c1ccc(COc2ccc(-c3[nH]ncc3-c3ccc(Cl)cc3)c(O)c2)cc1 | -5.46% (inactive)
Cc1nc(S/C(=C/c2ccc(-c3ccc(Cl)cc3)o2)C(=O)O)n[nH]1 | 0.99% (inactive)
Cc1ccc(NN=C2c3ccccc3-c3ccccc32)cc1 | -1.03% (inactive)
CN1CCC(=NNC(=O)C(=O)Nc2ccccc2F)CC1 | -0.59% (inactive)
O=C(Nc1cccc(-c2ccc(N3CCCCC3)nn2)c1)c1ccc(Br)o1 | 4.5% (inactive)
CCOC(=O)c1sc(C)c2c(=O)n(CC(=O)c3ccc(Br)cc3)nnc12 | -0.02% (inactive)
CCOC(=O)c1ccc(N2CC(O)=C(c3nc4ccccc4c(=O)[nH]3)C2=N)cc1 | 0.03% (inactive)
Cc1ccc(-c2cccc(NC(=O)C3C4C=CC(C4)C3C(=O)O)c2)o1 (stereo unspecified) | 19.9% (inactive)
CCN(CC)S(=O)(=O)c1cccc(NC(=O)Nc2cccc(C(F)(F)F)c2)c1 | 13.6% (inactive)
CC1Nc2ncnc(N3CCN(c4ccccc4)CC3)c2N(Cc2ccc(Br)cc2)C1=O (stereo unspecified) | 2.31% (inactive)
COc1cc2[nH]c3c(N4CCN(c5ccccn5)CC4)ncnc3c2cc1OC | 4.78% (inactive)
Clc1ccc(CSc2ncn[nH]2)cc1 | 5.76% (inactive)
COc1ccc(-c2ccnc3nc(N4CCN(c5ccccc5)CC4)nn23)cc1 | 9.15% (inactive)
c1ccc(CCN2CN=C(Nc3nc4ccccc4o3)NC2)cc1 | -12.8% (inactive)
Cc1ccc(NC(=O)COC(=O)c2ccc(=O)n(Cc3ccccc3)n2)cc1F | -2.62% (inactive)
COc1cc(OC)nc(Oc2ccccc2C(=O)Oc2ccc(Cl)cc2)n1 | 5.33% (inactive)
CCNc1nc(NC(C)(C)C)nc(N2CCCCC2)n1 | 6.41% (inactive)

Structure (SMILES) | inhibition
O=C(CCCC(=O)OCC(=O)c1cccs1)Nc1ccc(Oc2ccccc2)cc1 | 10.8% (inactive)
COc1ccc(N2COC3c4cccc5cccc(c45)C32)cc1 (stereo unspecified) | -0.43% (inactive)
Brc1ccc(-c2ccc(/C=N/Nc3nncc(-c4ccccc4)n3)o2)cc1 | 11.6% (inactive)
Cn1nnc(NC(=S)NC(=O)c2ccc(-c3ccc(Br)cc3)o2)n1 | 5.19% (inactive)
Cc1ccc(N/C=C2\C(=O)C3(C)CCC2C3(C)C)cc1C (stereo unspecified) | 2.28% (inactive)
Cc1cc(C(=O)N/N=C/c2ccc(-c3ccc([N+](=O)[O-])cc3Cl)o2)n[nH]1 | 14% (inactive)
Cc1ccc(-c2cc(C(F)(F)F)n3nc(C(=O)NCCCn4ccnc4)cc3n2)cc1C | -1.7% (inactive)
CCOC(=O)/C(=N\Nc1ccc(Br)cc1)N1CC(C)OC(C)C1 (stereo unspecified) | 12% (inactive)
C=CCn1c(=O)/c(=C/c2ccc(Cl)cc2)s/c1=C(/C#N)c1nnc2n1CCCCC2 | -2.32% (inactive)
Nc1ccc2c(c1)oc1ccccc12 | -7.66% (inactive)
CCOC(=O)NNc1ccccc1 | 5.17% (inactive)
CC1(CCc2ccccc2)NC(=S)N(c2ccc(Cl)cc2)N1 (stereo unspecified) | 10.4% (inactive)
Cn1c(=O)c2[nH]c(-c3ccc(S(=O)(=O)O)cc3)nc2n(C)c1=O | 0.47% (inactive)
Nc1ccc(Oc2ccc3c(c2)OCO3)cc1 | -3.59% (inactive)
COc1ccc(NC2=C(C(C)=O)C(c3ccc4c(c3)OCO4)C(C(C)=O)C(C)(O)C2)cc1 (stereo unspecified) | -3.81% (inactive)
Nc1ccc2c(c1)nnn2-c1ccccc1 | 5.99% (inactive)
O=S(=O)(Nc1ccn(-c2ccccc2)n1)c1ccc(Br)cc1 | 9.63% (inactive)
Cc1ccc(S(=O)(=O)c2nc(Nc3nccs3)sc2Cl)cc1 | -5.86% (inactive)
O=C(CSc1nc2cc(Cl)ccc2o1)c1cccs1 | 0.59% (inactive)
COC12C(COC(N)=O)C3=C(C(=O)C(C)=C(N)C3=O)N1CC1C2N1C (stereo unspecified) | -32.4% (inactive)
Oc1ccc(Br)cc1/C=N/Nc1nc(N2CCCCC2)nc(N2CCOCC2)n1 | -9.39% (inactive)
Nc1ccc(CCc2ccc(N)cc2)cc1 | -3.99% (inactive)

Structure (SMILES) | inhibition
COc1cc(/C=N/N(C)c2ccccc2)cc(Cl)c1O | 1.6% (inactive)
COc1cc2c(-c3ccc4[nH]ccc4c3)c(-c3ccc(C#N)cc3)oc(=O)c2cc1OC | 22.6% (inactive)
O=C1NC(=O)/C(=C/c2ccc(-c3cccc([N+](=O)[O-])c3)o2)S1 | 2.2% (inactive)
O=[N+]([O-])c1ccc(-c2ccc(/C=N/c3c(-c4ccco4)nc4ccccn34)o2)cc1 | 1.4% (inactive)
O=[N+]([O-])c1ccc(-c2csc(NN=C3CCCC3)n2)cc1 | 1.6% (inactive)
Nc1c(C(=O)Nc2ccc(Br)cc2)sc2nc(-c3ccco3)ccc12 | 2.28% (inactive)
CCCCn1cnc2cc(NCc3cccc(OC)c3O)ccc21 | 24.5% (inactive)
COc1ccc(NC(C#N)c2ccc(OC)cc2)cc1 (stereo unspecified) | 3.18% (inactive)
Nc1ccn([C@@H]2O[C@H](CO)[C@@H](O)C2O)c(=O)n1 (stereo partly specified) | 0.82% (inactive)
O=C(CSCC(=O)Nc1ccc2ccccc2c1)NCc1ccccc1 | -0.93% (inactive)
Cn1ccnc1-c1nnn(-c2ccc(Cl)c(Cl)c2)n1 | -4.2% (inactive)
CCOc1ccc(-n2c(-c3ccc(Br)cc3)c[n+]3c2CCCCC3)cc1 | 28.2% (inactive)
c1ccc(Cn2nnc3c(N4CCc5ccccc5C4)ncnc32)cc1 | 10.7% (inactive)
Cn1c(=O)c(C(=O)COC(=O)c2cc(C(F)(F)F)nc3c(C(F)(F)F)cccc23)c(N)n(CC2CC2)c1=O | -1.78% (inactive)
Cc1cc(NC(=O)c2noc3c2CCCC3)nn1Cc1ccc(Cl)cc1 | -5.15% (inactive)
Cc1ccc(NC(=O)/C(Cl)=C\c2ccccc2)cc1 | -8.13% (inactive)
Nc1ccc2c(c1)Cc1ccccc1-2 | -1.21% (inactive)
C/C=C(\C)C(=O)Nc1cccc(C2=NOC3(C2)C[C@H](C(N)=O)N(C(=O)c2cc([N+](=O)[O-])cc([N+](=O)[O-])c2)C3)c1 (stereo partly specified) | 20.7% (inactive)
